From PubChem BioAssay come the findings set out here.

The source made the active and inactive calls.

Test [1] in a line: small molecules captured by biotinylated probe aFSTL3 – biochemical, small-molecule microarray, fluorescence 635/667, stem cell growth factor project, primary screen (AID 1064).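 Also: measures binding of the biotinylated anti-FSTL3 antibody to printed compounds.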 To be noted: higher = more signal.
Test [2] in a line: binders from COS7 lysate, DM2A8 probe, primary screen, torsin A project, cell lysate, small-molecule microarray, fluorescence 635/667 (AID 1065). The following applies: higher = more signal, COS7 lysate expressing mutant human TOR1A.
Test [3] can be described thus: small molecules captured by biotinylated probe aFGF2 – biochemical, small-molecule microarray, fluorescence 635/667, stem cell growth factor project, primary screen (AID 1067).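 Also: measures binding of biotinylated aFGF2 protein to printed compounds on slides; z-score merges feature fluorescence and signal-to-noise across triplicate slides.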 The following applies: higher = more signal.
Test [4] can be described thus: small molecules captured by biotinylated probe aFGF10 – biochemical, small-molecule microarray, fluorescence 635/667, stem cell growth factor project, primary screen (AID 1071).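 Also: score merges 667 nm spot intensity and signal to noise from triplicate slides.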 To be noted: higher = more signal.
For test [5], the target named is Neurogenic locus notch homolog protein 2 (Homo sapiens) (UniProt Q04721). The experiment in a line: small molecules binding Notch2 protein – biochemical, small-molecule microarray, 635 nm fluorescence, stem cell growth factors, primary screen (AID 1073). To be noted: higher = more signal.
Test [6] has as its target Pro-neuregulin-1, membrane-bound isoform (Homo sapiens) (UniProt Q02297). The experiment in a line: small molecules binding neuregulin-1 protein – biochemical, small-molecule microarray, fluorescence 635/667, psychiatric disease protein project, primary screen (AID 1075).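 Also: score combines 667 nm spot fluorescence with signal to noise.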 The following applies: NRG1 binding, 635 nm fluorescence, higher = more signal.
For test [7], the system named is Neuregulin-1 EGF-like domain. Put plainly: small molecules binding NRG1 EGF domain – biochemical, small-molecule microarray, 635 nm fluorescence, primary screen (AID 1081).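 Also: binding of the protein to compounds printed on small-molecule microarray slides.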 To be noted: higher = more signal.
A short description of test [8]: FRG1 expression reporter modulators in myotubes – cell-based, C2C12 myotubes, firefly/Renilla luciferase, luminescence, FRG1 inhibition for FSHD, primary screen (AID 1084). To be noted: FRG1 promoter luciferase, higher = more signal, called active from +8 up or from −8 down.
The nature of test [9]: small molecules captured by biotinylated probe aFST – biochemical, small-molecule microarray, fluorescence 635/667, stem cell growth factor project, primary screen (AID 1086).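 Also: score merges 667 nm fluorescence with signal-to-noise of each printed compound spot.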 The following applies: higher = more signal.
Test [10] in a line: binders of probe aHhip on microarray, primary screen, stem cell growth factor project, biochemical, small-molecule microarray, fluorescence 635/667 (AID 1087).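 Also: score merges spot fluorescence at 667nm with spot signal to noise ratio.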 The following applies: higher = more signal.
For test [11], the system named is PRMT1 (protein arginine N-methyltransferase 1). The experiment in a line: small molecules binding arginine methyltransferase PRMT1 – biochemical, small-molecule microarray, 635 nm fluorescence, primary screen (AID 1088).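 Also: binding of Prmt1 protein to compounds spotted on small-molecule microarray slides.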 To be noted: higher = more signal.
Test [12] is described as follows: growth effects on S. cerevisiae YJM789 – YJM789 clinical isolate, OD600, 24 h, basal, primary screen (AID 1089).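 Also: growth of clinical yeast isolate S. cerevisiae YJM 789 seeded 1000 cells per well; test concentration not given here.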 To be noted: higher = more signal, called active from +8 up or from −8 down.
Test [13] can be described thus: S. pombe growth modifiers, basal conditions – strain 972, OD600, 24 h, no modulator, primary screen (AID 1090).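 Also: basal condition with compound alone and no growth modifier present; test concentration not given here.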 The following applies: S. pombe 972 growth, higher = more signal, called active from +8 up or from −8 down.
Test [14] is described as follows: budding yeast growth modifiers under rapamycin – strain BY4716, OD600, 96 h, primary screen (AID 1091). Also: test concentration not given here. The following applies: S. cerevisiae BY4716 + rapamycin, higher = more signal, called active from +8 up or from −8 down.
Test [15] addresses Torsin-1A-interacting protein 2 (Homo sapiens) (UniProt Q8NFQ8). The experiment in a line: small molecules binding lysate-expressed LULL1 – cell lysate, human LULL1 lysate, 635/667 nm fluorescence, primary screen (AID 1092).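 Also: probe is lysate of COS7 cells overexpressing human LULL1; score merges per-feature 667 nm fluorescence with signal-to-noise.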 To be noted: small-molecule microarray, hLULL1 lysate binding, 635 nm fluorescence; higher = more signal.
Test [16] can be described thus: optical density change of DRC41 E. coli – strain DRC41, OD650, 24 h, E. coli filamentation project, primary screen (AID 1093).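 Also: MC1000 strain lacking acrAB efflux and sulA so SOS filamentation is blocked; test concentration not given here.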 The following applies: E. coli DRC41 growth, higher = more signal, called active from +8 up or from −8 down.
The nature of test [17]: probe aLefty2 binding to arrayed compounds – biochemical, biotinylated probe, 635/667 nm fluorescence, primary screen (AID 1094).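 Also: score merges spot fluorescence near 667 nm with spot signal-to-noise ratio.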 The following applies: small-molecule microarray, higher = more signal.
Test [18] deals with Noggin (protein binding on small-molecule microarray). Put plainly: small molecules binding Noggin protein – biochemical, 635/667 nm fluorescence, primary screen (AID 1095).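 Also: score merges 667 nm feature fluorescence with signal to noise over triplicate slides.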 To be noted: 635 nm fluorescence, higher = more signal.
Test [19] addresses Neurogenic locus notch homolog protein 3 (Homo sapiens) (UniProt Q9UM47). The experiment in a line: small molecules binding NOTCH3 protein – biochemical, 635/667 nm fluorescence, primary screen (AID 1096). The following applies: small-molecule microarray, 635 nm fluorescence, higher = more signal.
Test [20] in a line: probe aEGFR binding to arrayed compounds – biochemical, biotinylated probe, 635/667 nm fluorescence, primary screen (AID 1097).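 Also: probe is a biotinylated anti-EGFR antibody binding compounds printed on slides; score combines fluorescence near 667 nm and signal to noise of each spot.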 The following applies: small-molecule microarray, higher = more signal.

Torsin-1A-interacting protein 2 (Homo sapiens), sequence (Q8NFQ8 whole entry, looked up): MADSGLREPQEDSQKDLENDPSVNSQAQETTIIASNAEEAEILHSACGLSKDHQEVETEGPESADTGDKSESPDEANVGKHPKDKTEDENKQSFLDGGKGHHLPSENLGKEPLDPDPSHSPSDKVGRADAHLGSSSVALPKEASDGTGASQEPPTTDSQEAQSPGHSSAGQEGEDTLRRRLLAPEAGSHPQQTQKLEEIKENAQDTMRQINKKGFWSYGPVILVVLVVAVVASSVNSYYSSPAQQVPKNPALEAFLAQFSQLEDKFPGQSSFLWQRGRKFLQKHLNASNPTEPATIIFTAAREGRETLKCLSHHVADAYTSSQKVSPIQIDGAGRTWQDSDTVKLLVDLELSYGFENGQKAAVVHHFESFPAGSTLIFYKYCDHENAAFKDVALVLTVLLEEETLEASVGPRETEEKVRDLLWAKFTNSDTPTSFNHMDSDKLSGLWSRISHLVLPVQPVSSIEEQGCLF
Neurogenic locus notch homolog protein 2 (Homo sapiens), sequence (Q04721 whole entry, looked up, canonical isoform): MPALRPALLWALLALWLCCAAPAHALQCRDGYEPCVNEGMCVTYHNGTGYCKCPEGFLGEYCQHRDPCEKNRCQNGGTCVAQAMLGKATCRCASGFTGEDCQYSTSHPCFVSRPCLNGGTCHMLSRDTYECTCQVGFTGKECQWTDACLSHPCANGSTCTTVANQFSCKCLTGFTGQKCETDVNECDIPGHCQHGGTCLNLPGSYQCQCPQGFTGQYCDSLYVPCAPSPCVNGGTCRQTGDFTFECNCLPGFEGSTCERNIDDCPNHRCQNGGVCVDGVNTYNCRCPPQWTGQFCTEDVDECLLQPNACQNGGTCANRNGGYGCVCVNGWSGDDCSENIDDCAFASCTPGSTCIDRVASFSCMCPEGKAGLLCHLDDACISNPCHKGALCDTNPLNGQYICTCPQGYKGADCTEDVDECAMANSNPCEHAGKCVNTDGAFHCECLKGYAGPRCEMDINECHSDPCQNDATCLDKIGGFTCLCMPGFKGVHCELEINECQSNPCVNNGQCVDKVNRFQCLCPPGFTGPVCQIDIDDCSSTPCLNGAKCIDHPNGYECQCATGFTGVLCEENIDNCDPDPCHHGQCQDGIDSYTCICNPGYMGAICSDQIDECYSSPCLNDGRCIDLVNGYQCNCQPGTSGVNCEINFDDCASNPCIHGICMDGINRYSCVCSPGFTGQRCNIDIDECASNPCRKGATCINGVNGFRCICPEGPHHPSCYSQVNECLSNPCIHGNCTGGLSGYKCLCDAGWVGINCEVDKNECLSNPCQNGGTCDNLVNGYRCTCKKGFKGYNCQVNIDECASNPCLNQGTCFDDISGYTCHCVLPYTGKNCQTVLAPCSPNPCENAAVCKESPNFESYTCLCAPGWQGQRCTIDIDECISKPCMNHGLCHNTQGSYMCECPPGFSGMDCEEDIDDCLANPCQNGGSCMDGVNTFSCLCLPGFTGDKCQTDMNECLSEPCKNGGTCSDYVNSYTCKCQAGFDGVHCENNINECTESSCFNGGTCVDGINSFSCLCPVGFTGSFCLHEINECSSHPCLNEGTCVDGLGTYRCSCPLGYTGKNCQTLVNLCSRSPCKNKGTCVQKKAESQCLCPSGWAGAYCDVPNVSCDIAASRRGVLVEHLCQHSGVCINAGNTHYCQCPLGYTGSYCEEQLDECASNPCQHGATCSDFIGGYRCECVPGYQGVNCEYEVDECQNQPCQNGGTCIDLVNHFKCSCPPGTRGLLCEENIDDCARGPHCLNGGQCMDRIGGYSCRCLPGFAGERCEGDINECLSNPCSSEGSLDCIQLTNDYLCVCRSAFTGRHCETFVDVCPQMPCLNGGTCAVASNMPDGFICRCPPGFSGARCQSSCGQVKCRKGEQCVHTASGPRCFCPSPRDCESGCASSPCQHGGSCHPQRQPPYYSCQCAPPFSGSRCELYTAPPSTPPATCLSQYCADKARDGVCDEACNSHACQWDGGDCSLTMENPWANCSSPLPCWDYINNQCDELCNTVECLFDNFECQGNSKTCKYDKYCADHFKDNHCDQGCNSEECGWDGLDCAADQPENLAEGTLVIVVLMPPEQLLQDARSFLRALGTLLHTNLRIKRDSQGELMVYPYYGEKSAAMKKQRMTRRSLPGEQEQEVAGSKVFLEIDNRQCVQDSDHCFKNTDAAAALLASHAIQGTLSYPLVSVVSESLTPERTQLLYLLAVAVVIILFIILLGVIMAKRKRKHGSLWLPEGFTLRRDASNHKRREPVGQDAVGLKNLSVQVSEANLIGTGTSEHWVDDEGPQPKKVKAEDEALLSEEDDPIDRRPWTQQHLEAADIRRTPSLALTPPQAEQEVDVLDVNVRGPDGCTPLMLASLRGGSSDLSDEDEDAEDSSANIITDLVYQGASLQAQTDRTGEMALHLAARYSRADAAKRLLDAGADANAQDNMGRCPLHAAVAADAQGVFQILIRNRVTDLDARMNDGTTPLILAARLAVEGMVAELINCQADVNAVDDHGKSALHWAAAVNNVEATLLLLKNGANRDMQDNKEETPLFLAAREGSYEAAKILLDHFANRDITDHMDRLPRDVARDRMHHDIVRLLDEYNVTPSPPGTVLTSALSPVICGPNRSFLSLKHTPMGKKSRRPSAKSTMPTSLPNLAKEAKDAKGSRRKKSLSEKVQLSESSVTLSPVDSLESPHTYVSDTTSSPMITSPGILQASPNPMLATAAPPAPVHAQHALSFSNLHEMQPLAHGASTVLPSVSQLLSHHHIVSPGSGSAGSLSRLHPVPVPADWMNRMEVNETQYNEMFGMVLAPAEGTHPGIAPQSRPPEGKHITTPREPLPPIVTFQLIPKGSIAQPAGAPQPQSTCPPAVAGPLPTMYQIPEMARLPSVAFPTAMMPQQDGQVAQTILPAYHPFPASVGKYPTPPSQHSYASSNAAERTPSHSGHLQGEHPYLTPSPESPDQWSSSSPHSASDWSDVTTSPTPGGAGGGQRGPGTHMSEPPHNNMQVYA
Pro-neuregulin-1, membrane-bound isoform (Homo sapiens), sequence (Q02297 whole entry, looked up, the tested form may be a part, canonical isoform): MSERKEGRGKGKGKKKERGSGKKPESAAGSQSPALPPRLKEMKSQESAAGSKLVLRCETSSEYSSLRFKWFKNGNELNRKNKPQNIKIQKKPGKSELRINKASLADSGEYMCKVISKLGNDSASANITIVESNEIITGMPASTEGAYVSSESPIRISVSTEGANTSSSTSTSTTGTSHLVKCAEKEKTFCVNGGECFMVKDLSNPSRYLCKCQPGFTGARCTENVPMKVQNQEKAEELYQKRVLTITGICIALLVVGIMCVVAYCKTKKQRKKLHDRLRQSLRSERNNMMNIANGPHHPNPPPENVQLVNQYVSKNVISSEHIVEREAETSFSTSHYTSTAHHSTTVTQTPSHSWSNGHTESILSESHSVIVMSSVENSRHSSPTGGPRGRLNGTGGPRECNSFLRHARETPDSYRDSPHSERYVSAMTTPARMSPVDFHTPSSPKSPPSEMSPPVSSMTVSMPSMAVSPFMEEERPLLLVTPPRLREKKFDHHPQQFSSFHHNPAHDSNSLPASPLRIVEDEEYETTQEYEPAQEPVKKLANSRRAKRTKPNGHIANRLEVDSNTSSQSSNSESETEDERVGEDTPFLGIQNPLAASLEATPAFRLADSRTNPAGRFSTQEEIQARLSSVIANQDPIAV

Turning to `C=CC1c2cc(O)c(OC)cc2CCN1Cc1cc2c(cc1Br)OCO2` (stereo not given), the composite z-score was 1.54 in [1]; 1.07 in test [2]; -0.101 in [3]; -0.15 in [4]; -0.322 in test [5]; 1.19 in test [6]. Besides, the composite z-score in test [7] was 1.22; in test [9], 0.221; in [10], -0.132; in [11], 1.25; in [15], 2.51; in test [17] it was 0.386. Moreover, the composite z-score in test [18] was 0.289; in [19], 0.435; in test [20] it was -0.132. Further, the z-score is -0.454 (inactive) in [8]; -17.7 (active) in [12]; -19.8 (active) in [13]; -1.33 (inactive) in test [14]; -2 (inactive) in test [16].
With `Cc1ccc(S[C@]2(C(=O)NCCCN(C)C)CC(=O)N(C3CCCCC3)[C@@H]2c2ccc(CO)cc2)cc1`, the composite z-score was 0.655 in test [1]; -1.19 in test [2]; -0.0885 in test [3]; -0.418 in [4]; -0.503 in test [5]; 1.43 in [6]. The composite z-score in test [7] is 0.98; in test [9] it was -0.249; in test [10] it was -0.132; in [11], -0.0316; in [15], 0.555; in test [17] it was 0.0321. In addition, the composite z-score is -0.561 in test [18], -0.662 in test [19] and -0.106 in [20]. The z-score in [8] is -0.404 (inactive); in test [12], -0.96 (inactive); in [13], -2.22 (inactive); in test [14] it was -0.655 (inactive); in test [16], 0.457 (inactive).
As for `CN(C)C(=O)[C@@]1(CCS(=O)(=O)c2ccccc2)N=C(c2ccc(OCCCO)cc2)O[C@H]1c1ccccc1`, the composite z-score in [1] was -0.0356; in [2], 0.79; in test [3] it was 0.163; in test [4] it was 0.746; in [5], 1.35; in [6], 2.13. Besides, the composite z-score in test [7] was determined as 1.34; in [9], 1.52; in test [10], 0.0401; in test [11] it was 1.07; in test [15] it was 3.51; in [17], 0.0932. For the same compound, the results for the composite z-score in [18], in [19] and in test [20] were -0.135, 1.08 and -0.0215, respectively. For the same compound, the z-score is -0.522 (inactive) in test [8]; -0.308 (inactive) in test [12]; -0.255 (inactive) in [13]; 0.117 (inactive) in test [14]; -0.16 (inactive) in [16].
Take `O=C1O[C@@H](c2ccccc2)[C@@H](c2ccccc2)N2[C@@H](c3ccc(O)cc3)[C@]3(C(=O)Nc4ccc(C#CC5=CCCCC5)cc43)[C@@H](C(=O)NC[C@H](O)c3ccccc3)[C@H]12`: the composite z-score in [1] was 0.135; in [2], 1.76; in test [3] it was -0.0181; in [4], 0.508; in test [5], 1.52; in test [6], 1.2. For the same compound, the composite z-score in test [7] is 1.35; in [9], 0.398; in test [10], 0.251; in test [11] it was 1.54; in [15], 2.55; in test [17], -0.0916. Moreover, the results for the composite z-score in test [18], in [19] and in [20] were 1.22, 1.07 and 0.12, respectively. In addition, the z-score is 0.754 (inactive) in test [8]; 1.31 (inactive) in test [12]; 0.18 (inactive) in test [13]; 2.89 (inactive) in test [14]; 1.24 (inactive) in [16].
As to `COc1ccc(CN(C2=CC[C@@]3(C(N)=O)C(=O)C(Cl)=C(Cl)C(=O)[C@@]3(C#N)C2)S(=O)(=O)c2ccc(Br)cc2)cc1`, the composite z-score in test [1] is -0.181; in [2], -0.0483; in [3], -0.0657; in test [4], 0.497; in test [5], 0.765; in [6], 0.914. For the same compound, the composite z-score is 1.11 in test [7]; 0.343 in test [9]; 0.0176 in test [10]; -0.196 in test [11]; 3.31 in [15]; 0.0496 in [17]. Further, the composite z-score was -0.0701 in test [18], -0.366 in [19] and -0.111 in test [20]. In addition, the z-score was -0.991 (inactive) in test [8]; -1.62 (inactive) in test [12]; -2.63 (inactive) in test [13]; -0.266 (inactive) in [14]; 1.29 (inactive) in test [16].
